Sampled rows, rich in hits. Any-hit rate of the full collection: about 12%.
Arbovirus anti – antivirals against arbovirus infection, primary screen, cell-based, full library, 10K replicate subset; arbovirus infection cell-based antiviral screen; inhibition, % at 10 µM; 200,000 compounds, 0.37% hits; in the data active = inhibition above about 30%
CHOP inhibitor – inhibitors of CHOP promoter induction, primary screen, cell-based, unfolded protein response, luciferase reporter; CHO-K1 CHOP-promoter luciferase, tunicamycin-induced, 15-18 h; inhibition, % at 10 µM; 220,000 compounds, 3.8% hits;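 active = compounds that reduced the stress-induced luciferase reporter signal by more than about 70% of percent inhibition, limit read from the data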
WT yeast gro inh – growth inhibition of WT strain, primary screen, mitochondrial fusion inhibitor project, WT and mutant strains, chemical genetic; mitochondrial fusion phenotypic screen; inhibition, % at 10 µM; 190,000 compounds, 2.1% hits; AID 1362, 2008; in the data active = inhibition above about 58%; tested in S. cerevisiae
Lmaj promast – Leishmania major promastigote growth inhibition, primary screen; AID 1063, 2008; 200,000 compounds, 9% hits; Leishmania major promastigotes, resazurin fluorescence viability; inhibition, % at 10 µM; in the data active = inhibition above about 50%;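 also: promastigotes grown with compound for 44 hours at 28 °C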
Each line names hits and unclear results; the compound was inactive in the other large screens.

COc1cc(OC)c(-c2nnc(-c3ccc(OC)c(OC)c3OC)o2)cc1OC	Lmaj promast 56
Cc1ccc[n+](C(C)C(=O)Nc2ccc(C)c([N+](=O)[O-])c2)c1 (centres undefined)	none
Cc1ccc(N=Nc2c(N)nn(-c3ccccc3)c2N)cc1	none
Cc1cc(C)cc(NC(=O)CSc2nnc(-c3ccccc3Br)o2)c1	none
CCOC(=O)CNC(=S)N(CCCN1CCCCCC1)Cc1cccs1	Lmaj promast 73
CCCn1ncc(CN2CCC(CO)(CC3CCCCO3)CC2)c1C (centres undefined)	none
CC1(c2nnc(Cc3ccccc3)o2)CC(c2cccc(Cl)c2)=NO1 (centres undefined)	none (no result: Arbovirus anti, WT yeast gro inh, Lmaj promast)
OCC1(Cc2ccc(Cl)cc2)CCN(Cc2ccc3nsnc3c2)CC1	Lmaj promast 88.4
O=C(CNC(=O)c1ccco1)NCC(=O)OCc1cccc(Cl)c1	none
COc1ccc(C(=S)N2CCN(C)CC2)cc1	Lmaj promast 84.5 (no result: WT yeast gro inh)
CCOC(=O)c1c(NC(=O)Cc2cccs2)sc(C(=O)NC2CCCC2)c1C	none
CC(C)c1ccc2[nH]c(O)c(N=NC(=S)NCCc3ccccc3)c2c1	none
CCOc1ccc(S(=O)(=O)NCCCN2CCOCC2)cc1	Lmaj promast 92.0
CC1(C)C(O)=C(c2nc3ccccc3[nH]2)C(=N)N1c1ccccc1	Lmaj promast 82
Cc1ccc(Cn2c(=N)n(CC(=O)c3ccccc3)c3ccccc32)cc1	Lmaj promast 100
Cc1ccccc1NC(=S)NC(NC(=O)COc1ccccc1)C(Cl)(Cl)Cl (centres undefined)	CHOP inhibitor 83
Cc1[nH]n(-c2ccccc2)c(=O)c1/C=N/NC(=O)C(C)C	CHOP inhibitor 75.8
CC1=C(C(=O)OC2CCCCC2)C(c2ccco2)C2=C(CC(C)(C)CC2=O)N1 (centres undefined)	Lmaj promast 58.9
C=CCNC(=S)N(C1CCCCC1)C1CCCCC1	WT yeast gro inh 72
O=C(COC(=O)c1ccccc1OCC(=O)Nc1ccc(Br)cc1)Nc1ccccc1	Lmaj promast 65.1
NNC(=O)c1ncoc1-c1ccc(Cl)cc1	none (no result: Arbovirus anti, WT yeast gro inh, Lmaj promast)
COc1ccccc1C(=O)NCC(=O)N/N=C/c1cc(Br)ccc1OC(=O)/C=C\c1ccco1	Lmaj promast 92.3
CC(C)(C)C(=O)Cn1c(=N)n(Cc2ccccc2)c2ccccc21	WT yeast gro inh 70, Lmaj promast 58
Cc1cc(C(=O)CSc2nnc3ccccn23)c(C)n1-c1ccccc1	CHOP inhibitor 73
CC(C)(C)C1CCC(OCC(O)CN2CCN(Cc3ccccc3)CC2)CC1 (centres undefined)	Lmaj promast 91
COc1ccc(NC(=O)CCN2C(=O)c3ccc([N+](=O)[O-])cc3C2=O)c(OC)c1	Lmaj promast 90
N#Cc1c(Nc2ccc(F)cc2)sc(C(=O)c2ccc(F)cc2)c1N	CHOP inhibitor 76
Cc1sc(NC(=O)c2ccco2)nc1-c1ccc2c(c1)CC(C)N2C(=O)C1CC1 (centres undefined)	Lmaj promast 86.1 (no result: CHOP inhibitor)
C=C(C)C1CC=C(C)/C(=N/NC(=O)c2ccoc2C)C1 (centres undefined)	none
COc1ccccc1C(=O)Nc1nnc(C)s1	none
Cc1nc(NC(C)c2ccccc2)c2oc3ccccc3c2n1 (centres undefined)	WT yeast gro inh 66 (no result: CHOP inhibitor)
Cc1ccc(-c2cc(C(=O)N/N=C/c3c[nH]c4ccccc34)n[nH]2)o1	none
CN(C)C(=O)CN1CCN(Cc2cn(C)nc2-c2ccc3c(c2)OCCO3)CC1	none
COc1cnc(-c2ccccc2)nc1Oc1ccccc1C	none
O=C(O)/C=C/c1cn(-c2ccccc2)nc1-c1ccc(-c2ccc([N+](=O)[O-])cc2)o1	none (no result: Arbovirus anti, WT yeast gro inh, Lmaj promast)
S=C(NCCSCc1ccccc1Cl)Nc1ccccc1	CHOP inhibitor 71, WT yeast gro inh 67
COc1ccc(CC2(CO)CCN(Cc3ccc4nsnc4c3)CC2)cc1	Lmaj promast 88.5
Nc1ncnc(Sc2ccc(Cl)cc2)c1[N+](=O)[O-]	Lmaj promast 67
CC(/C=N\NC(=O)c1ccc(C)nc1)=C\c1ccccc1	none
CC(=O)Oc1ccc(/C=N/NS(=O)(=O)c2ccccc2)cc1	none
CCCn1c(N2CCN(CC(=O)Nc3ccc4c(c3)OCCO4)CC2)nc2ccccc21	Lmaj promast 79
Cc1ccc(C2C3=C(CC(C)(C)CC3=O)N=C3c4ccccc4C(=O)C32)cc1 (centres undefined)	Lmaj promast 99
CC(=O)Nc1ccc2oc(-c3cc(F)c(F)cc3Cl)nc2c1	CHOP inhibitor 82
CCC(=O)c1cc(F)c(N2CCN(S(=O)(=O)c3ccc(C)cc3)CC2)cc1C	Lmaj promast 69
O=C(Oc1cccc(NC2=NS(=O)(=O)c3ccccc32)c1)c1cccnc1	none
COc1ccc(CCNC(=O)COC(=O)c2ccc(N3CCCC3=O)cc2)cc1	none

Screening data from PubChem BioAssay.
